# Assay results taken from ChEMBL document CHEMBL3988442, “University of Dundee, Small-Polar-MMV Screening Library” (2021).
# The campaign covered roughly 67,000 compounds. About 300 (0.45%) showed an effect of 50% or more. The full list was thinned out, with strong results kept by preference.
# Molecular target: Polyketide synthase Pks13 (Mycobacterium tuberculosis (strain ATCC 25618 / H37Rv)) (UniProt I6X8D2)
# Assay: Mycobacterium tuberculosis Polyketide synthase 13 Thioesterase (PKS13)
# Format: functional
# Parameters: scale not given: in the data most compounds retested in dose-response had high values
# Conditions: 30 µM
# Chain of Polyketide synthase Pks13 (Mycobacterium tuberculosis (strain ATCC 25618 / H37Rv)) (I6X8D2 whole entry): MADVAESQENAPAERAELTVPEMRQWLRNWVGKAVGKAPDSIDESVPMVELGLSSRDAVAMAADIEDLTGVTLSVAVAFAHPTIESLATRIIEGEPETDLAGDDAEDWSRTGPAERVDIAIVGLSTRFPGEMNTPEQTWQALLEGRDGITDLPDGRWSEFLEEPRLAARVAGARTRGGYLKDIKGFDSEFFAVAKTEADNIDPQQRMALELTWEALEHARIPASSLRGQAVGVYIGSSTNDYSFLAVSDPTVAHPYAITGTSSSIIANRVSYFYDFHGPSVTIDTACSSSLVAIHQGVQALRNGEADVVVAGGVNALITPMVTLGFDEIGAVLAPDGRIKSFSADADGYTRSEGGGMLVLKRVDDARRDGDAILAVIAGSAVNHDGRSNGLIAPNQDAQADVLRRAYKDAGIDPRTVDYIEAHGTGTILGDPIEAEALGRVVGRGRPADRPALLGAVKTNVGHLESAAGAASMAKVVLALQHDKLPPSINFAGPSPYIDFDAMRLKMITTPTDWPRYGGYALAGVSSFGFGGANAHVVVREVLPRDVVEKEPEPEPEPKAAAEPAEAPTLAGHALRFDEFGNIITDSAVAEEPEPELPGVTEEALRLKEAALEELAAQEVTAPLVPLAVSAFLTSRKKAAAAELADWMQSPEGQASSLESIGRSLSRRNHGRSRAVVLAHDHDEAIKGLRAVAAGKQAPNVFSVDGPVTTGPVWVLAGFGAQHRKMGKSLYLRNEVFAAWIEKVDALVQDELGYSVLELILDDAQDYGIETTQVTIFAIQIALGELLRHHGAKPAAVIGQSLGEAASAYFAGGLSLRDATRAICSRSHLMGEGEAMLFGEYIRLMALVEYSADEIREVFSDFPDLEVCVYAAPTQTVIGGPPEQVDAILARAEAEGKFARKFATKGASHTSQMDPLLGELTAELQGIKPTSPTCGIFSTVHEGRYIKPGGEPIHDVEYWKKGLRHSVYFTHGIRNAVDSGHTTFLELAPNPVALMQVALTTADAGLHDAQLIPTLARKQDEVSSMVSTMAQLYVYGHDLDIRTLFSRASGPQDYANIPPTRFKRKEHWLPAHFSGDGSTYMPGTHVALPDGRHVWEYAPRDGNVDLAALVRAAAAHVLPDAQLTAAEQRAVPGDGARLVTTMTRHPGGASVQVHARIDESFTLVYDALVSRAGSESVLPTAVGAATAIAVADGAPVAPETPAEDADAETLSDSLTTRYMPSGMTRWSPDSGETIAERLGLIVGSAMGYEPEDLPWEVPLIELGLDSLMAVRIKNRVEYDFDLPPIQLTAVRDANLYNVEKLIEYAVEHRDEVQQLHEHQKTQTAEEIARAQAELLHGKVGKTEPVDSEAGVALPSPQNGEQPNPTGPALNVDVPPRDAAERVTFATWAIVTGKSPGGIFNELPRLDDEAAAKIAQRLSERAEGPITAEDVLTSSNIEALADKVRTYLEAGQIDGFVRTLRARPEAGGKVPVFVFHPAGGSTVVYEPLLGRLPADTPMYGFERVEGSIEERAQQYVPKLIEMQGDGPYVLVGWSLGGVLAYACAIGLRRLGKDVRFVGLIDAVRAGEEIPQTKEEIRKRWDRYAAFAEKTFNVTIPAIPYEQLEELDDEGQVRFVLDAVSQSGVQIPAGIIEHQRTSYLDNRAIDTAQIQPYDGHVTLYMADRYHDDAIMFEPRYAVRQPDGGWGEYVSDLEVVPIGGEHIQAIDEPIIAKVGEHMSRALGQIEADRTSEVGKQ
row,Compound,Percent Effect [%]
1,Cc1cnc(N2CC[C@@H]3O[C@@H](COCC(=O)N(C)C)CC[C@@H]32)nc1,-4.2
2,O=C(Cc1cccc(F)c1)N1CCc2ncnc(NC3CCC3)c2CC1,-11.9
3,Cc1nnsc1CN1C[C@H]2CC[C@@H]1CN(Cc1ccccn1)C2,2.49
4,CC(=O)c1ccc(N2CCCC(CO)(Cc3ccccc3F)C2)nc1 (centres undefined),-9.09
5,CCC(C)NC(=O)c1ccc(-c2ccco2)[nH]c1=O (centres undefined),7.06
6,COc1ccsc1C(=O)Nc1cc(Cl)c(=O)n(C)c1,-16.3
7,Cc1cc(CN2C[C@H]3CCC[C@@]3(COCc3csc(C)n3)C2)no1,-42.7
8,Cc1cc(C(=O)NCc2cc(C)oc2C)no1,59.4
9,O=C(NC[C@]12COC[C@H]1CN(Cc1ccncc1)C2)c1ccno1,-9.3
10,CCn1cc(-c2cc(C(F)F)n3nc(CC(=O)O)nc3n2)cn1,62.5
11,CC(=O)N1[C@H](CN(C)C)C[C@@H]2CN(C(=O)c3cccc(F)c3)CC[C@@H]21,-7.05
12,COCCN1CCCC2(CCN(c3nccnc3N(C)C)C2)C1=O (centres undefined),60.4
13,Cc1n[nH]c(SCC(=O)N2C[C@H]3CC[C@@H]2CN(c2ncccn2)C3)n1,53.5
14,CC1(NC(=O)Cc2csc(-c3ccccc3Cl)n2)CCS(=O)(=O)C1 (centres undefined),-7.78
15,O=C(c1ccc(F)cc1)N1C[C@H]2CCC[C@@]2(COCc2ccccn2)C1,-35.6
16,Cc1noc(C)c1C(=O)N1CCCCC1c1cc(C)n2ccnc2n1 (centres undefined),-1.89
17,Cc1n[nH]c(C)c1CCC(=O)NCC1(O)CCN(c2ccccn2)C1 (centres undefined),61.1
18,CC(=O)NCC(=O)N1C[C@H](OCc2cccnc2)[C@H]2COC[C@H]21,-10.5
19,CNc1ncc(CN(C)C(=O)c2cccc(-n3cccn3)c2)cn1,-5.61
20,CCN(Cc1nc2c(cnn2C)c(=O)[nH]1)c1cccc(F)c1,-8.73
21,CC(C)N1Cc2cccc(NCC(=O)N(C)C)c2C1,-31.9
22,Cc1cc(NCc2cccc(C#N)c2)ccc1C(=O)N(C)C,-4.66
23,CCS(=O)(=O)N1CCc2cc(C(=O)NC)c(NCC(C)C)nc2CC1,-68.6

row,Compound,Percent Effect [%]
1,CN1CCc2c(sc3c2C(=O)NC(/C=C/c2ccccc2)N3)C1 (centres undefined),33.3
2,O=C(NCc1ccc2c(c1)OCCO2)N1CCC(CO)CC1,52.7
3,COCCC(=O)N1C[C@H]2CN(Cc3cccnc3)C(=O)[C@H]2C1,-37.5
4,O=C(C1CCCCC1)N1C[C@H]2CNC[C@H]2C1,-22.2
5,N#Cc1c(N2CCCN(C3CCOCC3)CC2)nc2ccccn12,95.8
6,O=C(O)C1c2nc[nH]c2CCN1Cc1ccc(-c2ccccc2)s1 (centres undefined),-9.34
7,CCc1n[nH]c(C2CN(C(=O)c3ncoc3CC)CCO2)n1 (centres undefined),-48.2
8,Cc1cnc2c(C(=O)N3CCCC(OCc4ccccn4)C3)cnn2c1 (centres undefined),81.5
9,Cn1cc(CN2C[C@@H]3OCCN(CC4CCCC4)[C@@H]3C2)cn1,-22.6
10,O=C(COC[C@H]1CC[C@H]2[C@H](CCN2c2ncccn2)O1)N1CCCC1,-9.39
11,CC(C)N1CCCC(C(=O)N2CCN(c3nsc4ccccc34)CC2)C1 (centres undefined),-2.9
12,O=C(c1ccccc1)C1CCN(c2cncc(-n3cccn3)n2)CC1,75.5
13,Cc1ccc2[nH]c(CO[C@H]3CN(C(=O)C4CC4)C[C@H]3F)nc2c1,17.3
14,O=C(NC1CCCC1)[C@@H]1CN(Cc2nccs2)C[C@H]2OCC[C@H]21,-23.6
15,COc1ccc(CN2CC[C@@H]3CN(S(C)(=O)=O)CCO[C@@H]3C2)cc1,-17.7
16,COc1ccccc1-c1ccnc2nc(N3CCCCC3)[nH]c(=O)c12,71.7
17,O=C1O[C@@H]2CN(c3ccccn3)C[C@@H]2N1CCCc1ccc(F)cc1,-15.8
18,CS(=O)(=O)c1ccc(-c2cc(C3CC3)c(C#N)c(N)n2)cc1,62.7
19,CC(=O)NCCNC(=O)c1sc(-c2ccc(Cl)s2)nc1C,33.9
20,CCN(CC)C(=O)CCNc1cncc(-n2nc(C)cc2C)n1,10.2
21,c1ccc(CO[C@@H]2C[C@H]3CN(c4ncccn4)CCN3C2)nc1,-22
22,O=C(NCCCO)C1(N2CCCCC2)Cc2ccccc2C1,-29.6
23,O=S(=O)(NC[C@H]1C[C@@H]2CCN1C[C@@H]2CN1CCCC1)c1ccc(Cl)cc1,2.53

row,Compound,Percent Effect [%]
1,Cc1oncc1C(=O)N1CC[C@@H]2[C@@H]1CC(=O)N2Cc1cccnc1,10.2
2,COC(=O)CNC(=O)c1nc(Cl)sc1C(C)C,-1.24
3,CCCNCc1cc2c(C)cc(C)cc2n2c(=O)n(C)nc12,33.4
4,COCCCN1C(=O)CC[C@H]2CN(Cc3ccc4occc4c3)CC[C@H]21,-8.86
5,CCN1CCC(CNCc2c[nH]nc2C(C)(C)C)C1 (centres undefined),-27.2
6,Cc1ccnc(NC(=O)c2ccc(Cl)o2)c1,-6.1
7,Cc1nnc([C@H]2CC[C@@H]3[C@@H](CCN3Cc3c(C)noc3C)O2)o1,-7.83
8,COCCOCC(=O)N1C[C@H]2CC[C@@H]1CN(C1Cc3ccccc3C1)C2,-22.6
9,CNC(=O)c1cc2c(nc1NCC(C)C)CCN(S(C)(=O)=O)CC2,51
10,Cn1ccc(C(=O)N2C[C@@H]3CCN(c4cnccn4)C[C@@H]3C2)n1,-2.86
11,O=C(C1CC(=O)N(c2ccccc2Br)C1)N1CCCCCC1 (centres undefined),-11.4
12,O=C(c1cnccn1)N1CC[C@H]2C[C@@H](c3ccncn3)O[C@@H]2C1,-4.56
13,Cn1ccnc1CN1CCN(CC2CC2)[C@@H]2CS(=O)(=O)C[C@@H]21,-9.98
14,O=C1[C@@H]2CCN(CC3CC3)C[C@@H]2OCCN1c1ccsc1,2.34
15,Cc1cc(-c2cnc(NC3CCCC3)nc2-c2ccco2)on1,27.1
16,COCC(=O)NC[C@H]1CC[C@H](c2nnc(-c3cccnc3)o2)CC1,5.07
17,CC(=O)N1CCC(NC(=O)c2cc(Cl)ccc2-n2cnnn2)CC1,-14.8
18,CC(C)OCc1ccc(CNc2cncc(-n3cccn3)n2)cc1,16.5
19,Cc1nc(CNC(=O)NC(C)c2ccc3c(c2)OCCCO3)cs1 (centres undefined),-3.62
20,O=C1CC(NCc2cnc(N3CCCC3)nc2)CN1c1ccccc1 (centres undefined),65.7
21,Cc1nccn1CC1CCCN1CCCc1nc(-c2cccs2)no1 (centres undefined),-4.96
22,COC[C@H]1CC[C@H]2[C@H](CCN2S(=O)(=O)c2ccccc2)O1,4.33
23,Cc1cc(CN2CCN(C(=O)C(C)C)[C@@H]3CS(=O)(=O)C[C@@H]32)ccc1F,-6.06
